# Screens (PubChem BioAssay)
# Sampled rows, rich in hits. Any-hit rate of the full collection: about 3.1%.
# NadD block: blocks S. aureus nicotinate mononucleotide adenylyltransferase; purified NadD enzyme, colorimetric absorbance read-out; inhibition, % at 20 µM; AID 602399; actives 0.78% (n = 360,000); in the data active means inhibition above about 26%
# FAS-TE inh: FAS thioesterase (human) inhibition. P49327. recombinant FAS-TE, OMFH fluorogenic substrate, fluorescence endpoint. inhibition, % at 15 µM. actives 0.67% (n = 360,000);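 active means compounds whose normalised, plate-corrected inhibition of enzyme fluorescence in the single-dose primary screen is 50% or more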;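 further: 0% = DMSO with enzyme and 100% = substrate without enzyme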
# ATG4B inh: ATG4B (human) cysteine protease inhibition; Q9Y4P1; ATG4B cleavage of LC3-PLA2, NBD-HPC fluorescence, 1 h; inhibition, % at 8.33 µM; actives 0.51% (n = 340,000); AID 504462; in the data active means inhibition above about 40%
# Target sequence (Q9Y4P1 whole entry, looked up): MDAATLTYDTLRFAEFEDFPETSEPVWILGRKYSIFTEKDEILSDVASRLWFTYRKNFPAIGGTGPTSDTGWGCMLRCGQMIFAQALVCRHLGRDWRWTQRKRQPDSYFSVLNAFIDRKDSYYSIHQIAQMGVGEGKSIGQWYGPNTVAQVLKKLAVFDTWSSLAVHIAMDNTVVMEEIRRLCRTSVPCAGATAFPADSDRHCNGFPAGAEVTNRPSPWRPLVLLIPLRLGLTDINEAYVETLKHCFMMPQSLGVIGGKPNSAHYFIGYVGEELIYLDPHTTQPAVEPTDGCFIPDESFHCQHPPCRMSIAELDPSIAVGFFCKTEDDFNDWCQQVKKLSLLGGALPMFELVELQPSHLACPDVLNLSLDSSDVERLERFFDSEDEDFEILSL
# Calb FLC: C. albicans growth modulation with fluconazole; AID 1979; growth inhibition, % (test concentration not listed); C. albicans CaCi-2 (fluconazole-resistant clinical isolate) + fluconazole, Alamar Blue growth, 48 h; actives 0.57% (n = 300,000);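 active means growth inhibition above about 58% in most replicates, limit read from the data, passing the limit was not always enough; inconclusive means exactly half the replicates above a set limit; inactive means most replicates below a set limit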;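 further: all wells also contain fluconazole at 8 µg/ml as a sub-toxic cotreatment; 0% = median of DMSO wells and 100% = median of geldanamycin control wells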
# Mot1-301 SUMO: SUMOylation pathway inhibition by Mot1-301 growth rescue. S. cerevisiae Mot1-301 growth rescue, ATP luminescence, 38.5C; percent above DMSO median, 100 means doubled. growth rescue, % at 18.8 µM. actives 1% (n = 320,000). AID 2716;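 active means every valid replicate shows activation above 250% relative to neutral control wells; inactive means the rest, any valid replicate at or below 250%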;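 further: OY570 slx delta 5 strain wells were the positive control but not used for scaling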
# Mot1 SUMO dose: inhibits SUMO pathway, affecting Mot1-301 yeast growth; shares compounds with Mot1-301 SUMO; S. cerevisiae Mot1-301 galactose growth, ATP luminescence, 24 h; -100 = growth of slx-deleted rescue strain; 2,300 tested, under 10 active; growth activity, percent, % at 42 µM;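 active means Signal drops as the depositor expects, and the fitted half-maximal dose is no more than ten times the top valid tested dose; inconclusive means Poor fit, or a flat curve whose signal drops by 30% to 70%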;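 further: more negative values mean stronger growth rescue toward the control strain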
# Starred values were filed as active, the others as inactive; u = inconclusive; x = no result given; + = active, no number.
SMILES,NadD block,FAS-TE inh,ATG4B inh,Calb FLC,Mot1-301 SUMO,Mot1 SUMO dose
Cc1cccc(C(=O)NNC(=O)c2ccccc2)c1,1,-14,-12,-3,24,x
c1ccc2nc(N3CCCC3)c(N3CCCCC3)nc2c1,-4,14,-2,x,x,x
CCOc1ccc(NS(=O)(=O)c2ccc(C(=O)NCc3cccnc3)cc2)cc1,-6,-3,-3,x,449*,1
CSc1cccc(N2C(=O)C3CCCN3C2=S)c1 (configuration not stated),-7,-7,-3,-5,802*,1
CCc1ccc(Nc2ccc(C(=O)O)cc2[N+](=O)[O-])cc1,-5,2,10,-3,-4,x
O=C(N/N=C\c1cn(-c2ccccc2)nc1-c1ccccc1)c1ccc(Br)o1,11,20,-5,-1,+,-1
COc1ccc(C(C)(C)NC(=O)C2CCC(=O)N(CCCN3CCCC3=O)C2)cc1 (configuration not stated),-1,-6,-5,-14,-1,x
Cc1ccc(S(=O)(=O)NCc2ccc(C(=O)NC3CCCCC3)cc2)cc1,-5,-1,-3,27,-1,x
O=C(c1cc(Cl)c(=O)n(Cc2ccc(Cl)cc2)c1)N1CCOCC1,0,-4,3,-10,658*,0
O=C(CSc1nc(-c2ccccc2)cc(=O)[nH]1)Nc1ccc(F)c(F)c1,1,4,-4,2,18,x
CSc1ccc(CCNC(=O)CN2C(=O)CCSc3ccccc32)cc1,-6,2,0,5,-4,x
COC(=O)c1ccc(Cl)c(NC(=O)CN(c2ccc(OC)cc2)S(=O)(=O)c2ccccc2)c1,-2,28,-5,-2,-4,x
O=C1CCCN1CCC(=O)N1CCCC(N2CCN(c3ccccc3F)CC2)C1 (configuration not stated),2,-5,2,-3,481*,0
COCC(=O)n1nc(NCc2ccc(OC)cc2)nc1NCc1ccc(OC)cc1,-1,2,-17,-9,394*,0
Nc1nnnn1CC(=O)N/N=C/c1cccs1,1,-4,-16,6,627*,0
O=c1nc2ccc(Cl)cn2c2ccc(S(=O)(=O)N3CCOCC3)cc12,0,1,-12,15,577*,0
CN(C)CCN(Cc1ccc(Cl)cc1)c1ccccn1,-8,0,5,-27,558*,-1
COc1cc(C(=O)NCCC2=CCCCC2)cc(OC)c1OC,-7,-4,0,-3,807*,0
CCOc1ccc(S(=O)(=O)N(C)CC(=O)NCc2ccco2)cc1,-1,-6,7,1,-9,x
Cc1[nH]oc(=O)c1N=Nc1c(Cl)cccc1Cl,-6,-8,-2,4,358*,0
COc1ccc(Cl)cc1NC(=O)CN(C)C(=O)c1ccc(OCc2ccccc2)c(OC)c1,-3,21,2,12,-7,x
Cn1cccc1C1CCCN1CC(=O)Nc1ccc(F)c(F)c1F (configuration not stated),9,7,-1,x,-10,x
O=C(c1cc(F)ccc1F)C1CCCN(C(=O)c2ccc3nccnc3c2)C1 (configuration not stated),-5,-7,3,4,670*,-1
Nc1nnc(COc2ccc(Br)cc2Br)s1,6,0,3,27,+,1
Clc1ccccc1-c1cc2nc(NCc3ccco3)ccn2n1,1,12,x,x,x,x
SMILES,NadD block,FAS-TE inh,ATG4B inh,Calb FLC,Mot1-301 SUMO,Mot1 SUMO dose
CCOc1ccc(N(C(=O)C2CCCO2)C2C=CS(=O)(=O)C2)cc1 (configuration not stated),-3,-5,0,-5,814*,0
CN1C(=O)c2cccc3c(Cl)ccc(c23)C1=O,1,8,-5,2,610*,1
COc1ccccc1-c1nc2ccccc2nc1-c1ccccc1OC,-3,6,-2,47,395*,0
CCOc1ccccc1C(=O)N(Cc1cccs1)C1CCS(=O)(=O)C1 (configuration not stated),-8,-3,0,1,+,0
O=C1OCc2cc(NS(=O)(=O)c3cccs3)ccc21,4,-2,11,51,411*,0
Cc1c(CNC(=O)C2CC2)c(-n2cccc2)n(Cc2ccccc2)c1C,-10,-3,-2,-8,x,x
Cc1cc(C)c[n+](-c2nc3ccccc3nc2[N-]S(=O)(=O)c2ccc(Br)s2)c1,7,-10,-19,-7,379*,0
O=S(=O)(c1ccccc1)N1N=C(c2ccc(Br)cc2)CC1c1ccco1 (configuration not stated),-8,20,21,-1,-3,x
COc1ccc(N2CCN(C3CCCN(C(=O)CN4CCOC4=O)C3)CC2)cc1 (configuration not stated),1,-4,2,2,42,x
COc1ccccc1N1CCN(C(=O)c2cc3ccccc3[nH]2)CC1,-5,7,-1,11,2,x
CNc1ccccc(-c2ccc3ccccc3n2)c1=O,4,-6,-6,-11,x,x
Cc1c(C(=O)Nc2cccc(F)c2)cnn1-c1ccccc1,-2,3,0,-15,805*,-1
O=C(NC1CCCc2c1cnn2-c1ccc(F)cc1F)c1ccccc1N1CCOCC1 (configuration not stated),-2,-2,7,-2,-24,x
O=C(CSc1ccc(Br)cc1)Nc1ccccc1N1CCOCC1,1,21,4,10,722*,0
O=S(=O)(NCc1cccc(C(F)(F)F)c1)NCc1ccccc1F,-3,22,-4,14,+,1
CC(=O)N(C)c1ccc(N2CCOCC2)c2c1C(=O)c1ccccc1C2=O,-2,-6,3,8,456*,1
Cn1nccc1C(=O)Nc1sc2c(c1C#N)CCCC2,-4,-8,-3,62,2,x
CCN1CCN(CC(=O)Nc2cccc(C)c2C)C(=O)C1=O,0,-8,-4,-5,518*,1
O=C(Nc1ccncc1Cl)c1ccncc1,2,-3,-1,2,435*,0
O=C(N/N=C/c1ccccn1)NC12CC3CC(CC(C3)C1)C2,3,6,-7,6,612*,1
c1ccc2nc3c(nc2c1)OCC1CCCCN31 (configuration not stated),-4,-3,-3,0,360*,0
CC(C)Oc1ccc(CNC(=O)Cn2ccc3cc(S(=O)(=O)N4CCCC4)ccc32)cc1,4,21,-12,8,-6,x
Oc1ccc(Br)cc1/C=N/n1c(COc2ccccc2)n[nH]c1=S,15,5,23,-16,679*,0
CCOC(=O)c1c(C)[nH]c(C(=O)N/N=C\c2ccccc2O)c1C,-3,7,-10,-4,-3,x
